Data on 25 molecules can be found in ChEMBL document CHEMBL1157539, “Thousands of chemical starting points for antimalarial lead identification” (Nature, 2010).

Common to all, as to format: functional
For assay [1], the system named is Plasmodium falciparum. Briefly: GSK_TCMDC: Inhibition of Plasmodium falciparum 3D7 in whole red blood cells, using parasite LDH activity as an index of growth. Test compounds present at 2uM.
For assay [2], the system named is Plasmodium falciparum. The assay can be described thus: GSK_TCMDC: Inhibition of Plasmodium falciparum Dd2 in whole red blood cells, using parasite LDH activity as an index of growth. Test compounds present at 2uM.
In assay [3] the test system is HepG2. Briefly: GSK_TCMDC: Percent inhibition of human HepG2 cell line. Test compounds present at 10uM.

On to `COc1cccc(NC(=O)Nc2ccc(Nc3nc(C)cc(N4CCCC4)n3)cc2)c1`, for which the Inhibition in assay [1] is listed as 100%; in assay [2], 100%; in assay [3], 28%.

As to `CN(c1ccc(NC(=O)c2ccc(F)cc2)cc1)C1CCN(Cc2cccc(F)c2)C1.O=C(O)C(F)(F)F` (stereo not given), the results for the Inhibition in assay [1], in assay [2] and in assay [3] were 81%, 74% and 3%, respectively.

In the case of `O=C(NC1CCCCC1)C1CCCN(C(=O)c2ccc(O)c(-c3ccc(Cl)c(Cl)c3)c2)C1` (stereo not given), the Inhibition is given as 89% in assay [1], 42% in assay [2] and 22% in assay [3].

For `Cc1ncc([N+](=O)[O-])n1CCOC(=O)NC(Nc1ccc(Br)cc1)C(Cl)(Cl)Cl` (stereo not given), the Inhibition in assay [1] is given as 99%; in assay [2], 100%; in assay [3] it was 0%.

As for `COc1ccc2[nH]c(C)cc(=NN=Cc3ccc(Cl)cc3)c2c1`, the figures for the Inhibition in assay [1], in assay [2] and in assay [3] were 100%, 100% and 2%, respectively.

In the case of `N#Cc1ccc(-c2ccc(C(=O)NCCCCN3CCC(c4ccc5c(c4OCc4ccncc4)CCCC5)CC3)cc2)cc1`, the figures for the Inhibition in assay [1], in assay [2] and in assay [3] were 81%, 57% and 41%, respectively.

As to `CC(C)(C)Cn1cc(-c2ccc(C(=O)NCCc3ccc(S(C)(=O)=O)cc3)cc2)c(N)n1.CC(C)(C)Cn1ncc(-c2ccc(C(=O)NCCc3ccc(S(C)(=O)=O)cc3)cc2)c1N.O=C(O)C(F)(F)F`, the Inhibition is listed as 86% in assay [1], 10% in assay [2] and 7% in assay [3].

Regarding `N#Cc1cccc(C(=O)Nc2cccc(-c3ccc(C(=O)NCCCN4CCOCC4)cc3)c2)c1`, the Inhibition in assay [1] turned out to be 96%; in assay [2] it was 21%; in assay [3] it was 21%.

With `Cc1cc(N[C@@H](Cc2ccccc2)C(=O)NCc2cccs2)nc(NCCc2cccnc2)n1.O=C(O)C(F)(F)F`, the Inhibition was found to be 84% in assay [1], 38% in assay [2] and 10% in assay [3].

On to `CN(C)CCOc1ccnc2ccc(NC(=O)Cc3ccc(-c4ccncc4)c4ccccc34)cc12`, for which the Inhibition in assay [1] turned out to be 100%; in assay [2], 100%; in assay [3], 10%.

In the case of `Cc1ccc(Nc2nc(N/N=C/c3cccc([N+](=O)[O-])c3)nc(Nc3ccccc3)n2)c(C)c1`, the Inhibition was found to be 91% in assay [1], 97% in assay [2] and 9% in assay [3].

As to `COCCN1CCN(Cc2ccc(-c3ccc(-c4nc5cc(F)ccc5[nH]4)cc3)cc2)CC1.O=C(O)C(F)(F)F`, the results for the Inhibition in assay [1], in assay [2] and in assay [3] were 100%, 99% and 25%, respectively.

In the case of `Cn1cncc1C(=O)Nc1cccc(-c2csc(-c3nc4ccccc4[nH]3)c2)c1`, the Inhibition in assay [1] was 100%; in assay [2], 64%; in assay [3], 15%.

As for `Cc1ccc(/C=C/C(=O)NCCCCCN2CCC(c3c[nH]c4ccccc34)CC2)cc1`, the Inhibition in assay [1] is 86%; in assay [2], 7%; in assay [3], 36%.

As for `NC(=O)c1cccc(C(=O)Nc2ccc(-c3cccc(-c4nc5cc(F)ccc5[nH]4)c3)cc2)c1`, the Inhibition in assay [1] turned out to be 94%; in assay [2], 5%; in assay [3] it was 45%.

As for `CCNc1cc(C(=O)N[C@@H](Cc2ccccc2)[C@H](O)CNC2(Cc3cccc(Cl)c3)CCC2)cc(N2CCCCS2(=O)=O)c1.Cl`, the results for the Inhibition in assay [1], in assay [2] and in assay [3] were 95%, 83% and 22%, respectively.

Regarding `COc1cc2nc(N(C)C)nc(Nc3ccc(OCc4ccccc4)cc3)c2cc1OC`, the results for the Inhibition in assay [1], in assay [2] and in assay [3] were 100%, 100% and 91%, respectively.

For the molecule `COc1ccc2nccc(N(C)CC3(O)CCN(CC(O)c4ccc5c(c4)NC(=O)CS5)CC3)c2n1.Cl` (stereo not given), the Inhibition in assay [1] was determined as 100%; in assay [2] it was 0%; in assay [3], 1%.

As to `CN1CCCC(CN2CCN(Cc3cccc(-c4ccc(-c5nc6cc(C(F)(F)F)ccc6[nH]5)cc4)c3)CC2)C1.O=C(O)C(F)(F)F` (stereo not given), the Inhibition is reported as 99% in assay [1], 96% in assay [2] and 100% in assay [3].

As to `Cl.Oc1ccc(Cc2ccccc2)cc1CNC1CCCCC1`, the results for the Inhibition in assay [1], in assay [2] and in assay [3] were 96%, 98% and 30%, respectively.

Take `Cc1cnc(CN(Cc2ccc(-c3ccc(CNCCc4ccc(S(C)(=O)=O)cc4)cn3)cc2)C(=O)c2ccc([N+](=O)[O-])c(C)c2)cn1.O=C(O)C(F)(F)F`: the values for the Inhibition in assay [1], in assay [2] and in assay [3] were 93%, 15% and 0%, respectively.

As to `O=C(N[C@@H](Cc1ccccc1)C(=O)NCc1cccc(C(F)(F)F)c1)c1ccc(O)c(-c2ccc(Cl)c(Cl)c2)c1`, the Inhibition in assay [1] is reported as 96%; in assay [2], 97%; in assay [3] it was 0%.

As for `O=C(Nc1ccc(C(=O)N2CCN(CCN3CCN(c4cccc(C(F)(F)F)c4)CC3)CC2)cc1)c1ccc(OC(F)(F)F)cc1`, the Inhibition is listed as 95% in assay [1], 25% in assay [2] and 38% in assay [3].

Take `Cn1c2c(c3ccccc31)CN(CCC1(c3ccc(Cl)c(Cl)c3)CN(C(=O)c3ccccc3)CCO1)CC2` (stereo not given): the Inhibition in assay [1] is given as 97%; in assay [2], 88%; in assay [3], 10%.

With `O=C(NC1CCN(c2ccnc3cc(Cl)ccc23)C1)c1ccc(C(F)(F)F)cc1.O=C(O)C(F)(F)F` (stereo not given), the Inhibition in assay [1] is 100%; in assay [2], 57%; in assay [3], 37%.

One may read the Inhibition as how much of the control response was suppressed. Read a low Inhibition as little suppression.
